# Source: PubChem BioAssay
# The source made the active and inactive calls.
# How the values were obtained:
# [1] = small molecules captured by biotinylated probe aFSTL3 – biochemical, small-molecule microarray, fluorescence 635/667, stem cell growth factor project, primary screen (AID 1064); conditions: higher = more signal;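 further: measures binding of the biotinylated anti-FSTL3 antibody to printed compounds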
# [2] = binders from COS7 lysate, DM2A8 probe, primary screen, torsin A project, cell lysate, small-molecule microarray, fluorescence 635/667 (AID 1065); conditions: higher = more signal, COS7 lysate expressing mutant human TOR1A
# [3] = small molecules captured by biotinylated probe aFGF2 – biochemical, small-molecule microarray, fluorescence 635/667, stem cell growth factor project, primary screen (AID 1067); conditions: higher = more signal;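 further: measures binding of biotinylated aFGF2 protein to printed compounds on slides; z-score merges feature fluorescence and signal-to-noise across triplicate slides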
# [4] = small molecules captured by biotinylated probe aFGF10 – biochemical, small-molecule microarray, fluorescence 635/667, stem cell growth factor project, primary screen (AID 1071); conditions: higher = more signal;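 further: score merges 667 nm spot intensity and signal to noise from triplicate slides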
# [5] = target: Neurogenic locus notch homolog protein 2 (Homo sapiens) (UniProt Q04721); assay: small molecules binding Notch2 protein – biochemical, small-molecule microarray, 635 nm fluorescence, stem cell growth factors, primary screen (AID 1073); conditions: higher = more signal
# Sequence of Neurogenic locus notch homolog protein 2 (Homo sapiens) (Q04721 whole entry, looked up, canonical isoform): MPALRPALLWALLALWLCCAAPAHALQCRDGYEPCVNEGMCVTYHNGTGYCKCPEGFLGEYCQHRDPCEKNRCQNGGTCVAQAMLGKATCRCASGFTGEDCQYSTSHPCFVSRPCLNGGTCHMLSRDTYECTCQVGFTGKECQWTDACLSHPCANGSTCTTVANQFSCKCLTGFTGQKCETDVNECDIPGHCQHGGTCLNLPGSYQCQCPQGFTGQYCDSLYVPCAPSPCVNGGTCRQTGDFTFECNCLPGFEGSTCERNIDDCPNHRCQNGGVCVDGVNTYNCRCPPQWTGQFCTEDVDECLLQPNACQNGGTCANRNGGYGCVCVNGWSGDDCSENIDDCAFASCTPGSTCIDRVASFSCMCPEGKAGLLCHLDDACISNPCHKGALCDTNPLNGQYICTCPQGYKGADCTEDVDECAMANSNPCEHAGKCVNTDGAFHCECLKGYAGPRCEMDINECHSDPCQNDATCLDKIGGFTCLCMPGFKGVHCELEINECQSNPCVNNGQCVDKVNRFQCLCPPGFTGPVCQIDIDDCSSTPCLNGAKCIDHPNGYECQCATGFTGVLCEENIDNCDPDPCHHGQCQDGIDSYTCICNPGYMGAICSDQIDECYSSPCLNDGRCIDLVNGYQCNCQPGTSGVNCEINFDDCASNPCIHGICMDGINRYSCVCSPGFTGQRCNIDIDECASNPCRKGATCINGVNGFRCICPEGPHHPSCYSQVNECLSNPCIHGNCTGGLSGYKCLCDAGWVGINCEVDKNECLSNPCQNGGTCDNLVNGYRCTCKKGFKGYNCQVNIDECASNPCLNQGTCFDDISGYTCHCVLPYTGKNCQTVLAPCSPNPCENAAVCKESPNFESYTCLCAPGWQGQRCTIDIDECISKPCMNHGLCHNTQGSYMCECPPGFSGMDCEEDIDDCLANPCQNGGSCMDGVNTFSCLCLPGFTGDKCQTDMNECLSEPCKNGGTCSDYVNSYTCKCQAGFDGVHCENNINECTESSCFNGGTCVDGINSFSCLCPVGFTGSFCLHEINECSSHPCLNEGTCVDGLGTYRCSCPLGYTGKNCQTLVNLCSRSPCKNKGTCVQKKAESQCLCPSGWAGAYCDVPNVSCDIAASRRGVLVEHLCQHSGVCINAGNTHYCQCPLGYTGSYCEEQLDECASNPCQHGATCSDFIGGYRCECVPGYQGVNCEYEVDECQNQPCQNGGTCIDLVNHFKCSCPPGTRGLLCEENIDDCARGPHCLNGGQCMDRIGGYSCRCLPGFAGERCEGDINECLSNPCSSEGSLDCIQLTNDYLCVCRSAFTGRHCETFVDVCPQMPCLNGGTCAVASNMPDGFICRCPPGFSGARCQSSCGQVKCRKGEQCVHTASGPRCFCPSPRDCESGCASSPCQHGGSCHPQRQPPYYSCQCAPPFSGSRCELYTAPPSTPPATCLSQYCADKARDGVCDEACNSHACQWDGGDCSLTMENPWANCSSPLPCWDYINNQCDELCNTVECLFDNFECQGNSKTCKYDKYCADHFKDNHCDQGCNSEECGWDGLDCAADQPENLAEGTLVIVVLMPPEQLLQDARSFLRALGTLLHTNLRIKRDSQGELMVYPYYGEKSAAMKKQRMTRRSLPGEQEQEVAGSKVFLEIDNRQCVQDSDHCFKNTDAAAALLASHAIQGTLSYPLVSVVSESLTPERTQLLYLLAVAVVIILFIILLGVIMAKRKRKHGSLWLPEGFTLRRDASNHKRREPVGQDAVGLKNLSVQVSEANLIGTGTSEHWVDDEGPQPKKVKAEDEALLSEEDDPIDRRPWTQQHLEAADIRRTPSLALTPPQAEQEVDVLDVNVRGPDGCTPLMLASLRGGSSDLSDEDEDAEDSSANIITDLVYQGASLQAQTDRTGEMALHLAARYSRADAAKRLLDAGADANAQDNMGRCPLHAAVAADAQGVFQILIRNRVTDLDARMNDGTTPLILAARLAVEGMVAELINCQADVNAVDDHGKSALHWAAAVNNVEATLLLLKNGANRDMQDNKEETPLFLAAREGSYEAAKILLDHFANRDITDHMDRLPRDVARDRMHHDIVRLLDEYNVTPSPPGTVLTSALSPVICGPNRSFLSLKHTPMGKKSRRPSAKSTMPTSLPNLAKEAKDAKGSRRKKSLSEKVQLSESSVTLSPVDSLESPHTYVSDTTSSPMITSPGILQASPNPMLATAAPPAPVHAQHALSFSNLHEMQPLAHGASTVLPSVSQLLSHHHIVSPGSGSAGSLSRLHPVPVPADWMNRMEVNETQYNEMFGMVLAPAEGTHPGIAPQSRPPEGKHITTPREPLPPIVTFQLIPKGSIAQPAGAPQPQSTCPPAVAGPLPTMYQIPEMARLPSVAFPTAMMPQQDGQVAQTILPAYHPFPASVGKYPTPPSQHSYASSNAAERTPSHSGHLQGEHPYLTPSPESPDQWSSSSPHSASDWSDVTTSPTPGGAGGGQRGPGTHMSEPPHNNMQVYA
# [6] = target: Pro-neuregulin-1, membrane-bound isoform (Homo sapiens) (UniProt Q02297); assay: small molecules binding neuregulin-1 protein – biochemical, small-molecule microarray, fluorescence 635/667, psychiatric disease protein project, primary screen (AID 1075); conditions: NRG1 binding, 635 nm fluorescence, higher = more signal;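 further: score combines 667 nm spot fluorescence with signal to noise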
# Sequence of Pro-neuregulin-1, membrane-bound isoform (Homo sapiens) (Q02297 whole entry, looked up, the tested form may be a part, canonical isoform): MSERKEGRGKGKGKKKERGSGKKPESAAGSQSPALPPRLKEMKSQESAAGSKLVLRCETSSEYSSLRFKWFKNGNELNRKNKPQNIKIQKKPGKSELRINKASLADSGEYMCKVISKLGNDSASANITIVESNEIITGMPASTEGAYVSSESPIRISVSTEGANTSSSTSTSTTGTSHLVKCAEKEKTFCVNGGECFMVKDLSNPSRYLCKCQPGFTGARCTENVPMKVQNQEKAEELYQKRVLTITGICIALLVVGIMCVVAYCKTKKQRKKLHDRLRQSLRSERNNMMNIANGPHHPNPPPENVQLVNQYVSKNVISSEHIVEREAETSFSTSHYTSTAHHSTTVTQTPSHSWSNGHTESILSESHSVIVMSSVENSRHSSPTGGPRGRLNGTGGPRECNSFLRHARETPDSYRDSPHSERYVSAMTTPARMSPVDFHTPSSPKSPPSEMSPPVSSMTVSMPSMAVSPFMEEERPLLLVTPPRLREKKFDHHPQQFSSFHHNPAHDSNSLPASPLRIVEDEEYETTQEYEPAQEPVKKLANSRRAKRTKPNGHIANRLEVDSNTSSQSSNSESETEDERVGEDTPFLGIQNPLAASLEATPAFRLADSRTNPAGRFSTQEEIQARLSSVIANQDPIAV
# [7] = system: Neuregulin-1 EGF-like domain; assay: small molecules binding NRG1 EGF domain – biochemical, small-molecule microarray, 635 nm fluorescence, primary screen (AID 1081); conditions: higher = more signal;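 further: binding of the protein to compounds printed on small-molecule microarray slides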
# [8] = FRG1 expression reporter modulators in myotubes – cell-based, C2C12 myotubes, firefly/Renilla luciferase, luminescence, FRG1 inhibition for FSHD, primary screen (AID 1084); conditions: FRG1 promoter luciferase, higher = more signal, called active from +8 up or from −8 down
# [9] = small molecules captured by biotinylated probe aFST – biochemical, small-molecule microarray, fluorescence 635/667, stem cell growth factor project, primary screen (AID 1086); conditions: higher = more signal;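 further: score merges 667 nm fluorescence with signal-to-noise of each printed compound spot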
# [10] = binders of probe aHhip on microarray, primary screen, stem cell growth factor project, biochemical, small-molecule microarray, fluorescence 635/667 (AID 1087); conditions: higher = more signal;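 further: score merges spot fluorescence at 667nm with spot signal to noise ratio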
# [11] = system: PRMT1 (protein arginine N-methyltransferase 1); assay: small molecules binding arginine methyltransferase PRMT1 – biochemical, small-molecule microarray, 635 nm fluorescence, primary screen (AID 1088); conditions: higher = more signal;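 further: binding of Prmt1 protein to compounds spotted on small-molecule microarray slides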
# [12] = growth effects on S. cerevisiae YJM789 – YJM789 clinical isolate, OD600, 24 h, basal, primary screen (AID 1089); conditions: higher = more signal, called active from +8 up or from −8 down;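 further: growth of clinical yeast isolate S. cerevisiae YJM 789 seeded 1000 cells per well; test concentration not given here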
# [13] = S. pombe growth modifiers, basal conditions – strain 972, OD600, 24 h, no modulator, primary screen (AID 1090);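 further: basal condition with compound alone and no growth modifier present; test concentration not given here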; conditions: S. pombe 972 growth, higher = more signal, called active from +8 up or from −8 down
# [14] = budding yeast growth modifiers under rapamycin – strain BY4716, OD600, 96 h, primary screen (AID 1091); further: test concentration not given here; conditions: S. cerevisiae BY4716 + rapamycin, higher = more signal, called active from +8 up or from −8 down
# [15] = target: Torsin-1A-interacting protein 2 (Homo sapiens) (UniProt Q8NFQ8); assay: small molecules binding lysate-expressed LULL1 – cell lysate, human LULL1 lysate, 635/667 nm fluorescence, primary screen (AID 1092); conditions: small-molecule microarray, hLULL1 lysate binding, 635 nm fluorescence; higher = more signal;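 further: probe is lysate of COS7 cells overexpressing human LULL1; score merges per-feature 667 nm fluorescence with signal-to-noise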
# Sequence of Torsin-1A-interacting protein 2 (Homo sapiens) (Q8NFQ8 whole entry, looked up): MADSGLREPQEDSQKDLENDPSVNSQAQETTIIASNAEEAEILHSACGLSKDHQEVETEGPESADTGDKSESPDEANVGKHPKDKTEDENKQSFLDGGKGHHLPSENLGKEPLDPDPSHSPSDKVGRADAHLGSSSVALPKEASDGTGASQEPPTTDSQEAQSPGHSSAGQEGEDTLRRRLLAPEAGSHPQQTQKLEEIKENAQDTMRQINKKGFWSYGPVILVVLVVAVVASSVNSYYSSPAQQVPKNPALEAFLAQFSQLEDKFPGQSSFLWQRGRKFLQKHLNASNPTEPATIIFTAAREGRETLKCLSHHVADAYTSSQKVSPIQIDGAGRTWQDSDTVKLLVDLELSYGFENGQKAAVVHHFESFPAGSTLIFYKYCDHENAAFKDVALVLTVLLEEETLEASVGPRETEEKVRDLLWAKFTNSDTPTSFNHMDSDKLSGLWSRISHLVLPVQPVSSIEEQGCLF
# [16] = optical density change of DRC41 E. coli – strain DRC41, OD650, 24 h, E. coli filamentation project, primary screen (AID 1093);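 further: MC1000 strain lacking acrAB efflux and sulA so SOS filamentation is blocked; test concentration not given here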; conditions: E. coli DRC41 growth, higher = more signal, called active from +8 up or from −8 down
# [17] = probe aLefty2 binding to arrayed compounds – biochemical, biotinylated probe, 635/667 nm fluorescence, primary screen (AID 1094); conditions: small-molecule microarray, higher = more signal;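 further: score merges spot fluorescence near 667 nm with spot signal-to-noise ratio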
# [18] = system: Noggin (protein binding on small-molecule microarray); assay: small molecules binding Noggin protein – biochemical, 635/667 nm fluorescence, primary screen (AID 1095); conditions: 635 nm fluorescence, higher = more signal;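 further: score merges 667 nm feature fluorescence with signal to noise over triplicate slides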
# [19] = target: Neurogenic locus notch homolog protein 3 (Homo sapiens) (UniProt Q9UM47); assay: small molecules binding NOTCH3 protein – biochemical, 635/667 nm fluorescence, primary screen (AID 1096); conditions: small-molecule microarray, 635 nm fluorescence, higher = more signal
# [20] = probe aEGFR binding to arrayed compounds – biochemical, biotinylated probe, 635/667 nm fluorescence, primary screen (AID 1097); conditions: small-molecule microarray, higher = more signal;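 further: probe is a biotinylated anti-EGFR antibody binding compounds printed on slides; score combines fluorescence near 667 nm and signal to noise of each spot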
structure (smiles),measurement,setting,value
COC(=O)CC=C[C@@H](C)[C@@H](C=NOC(C)CN1CCCc2nc(C)c(C)cc21)OC (stereo not given in full),composite z-score,[1],-0.111
same,composite z-score,[2],0.382
same,composite z-score,[3],-0.121
same,composite z-score,[4],0.354
same,composite z-score,[5],0.401
same,composite z-score,[6],-0.171
same,composite z-score,[7],0.375
same,z-score,[8],0.422 (inactive)
same,composite z-score,[9],0.0017
same,composite z-score,[10],-0.0237
same,composite z-score,[11],0.356
same,z-score,[12],0.293 (inactive)
same,z-score,[13],0.245 (inactive)
same,z-score,[14],0.0448 (inactive)
same,composite z-score,[15],0.283
same,z-score,[16],-0.64 (inactive)
same,composite z-score,[17],-0.165
same,composite z-score,[18],0.541
same,composite z-score,[19],0.625
same,composite z-score,[20],0.0009
COC(=O)[C@@H]1CC[C@H](C)[C@@H](c2ccc(C)cc2)N1C(=O)c1ccc(C=NO[C@@H](C)c2cn([C@H](CO)Cc3ccccc3)nn2)cc1,composite z-score,[1],-0.612
same,composite z-score,[2],-0.0378
same,composite z-score,[3],-0.0943
same,composite z-score,[4],0.496
same,composite z-score,[5],1.11
same,composite z-score,[6],0.327
same,composite z-score,[7],0.477
same,z-score,[8],-3.25 (inactive)
same,composite z-score,[9],0.517
same,composite z-score,[10],0.25
same,composite z-score,[11],1.44
same,z-score,[12],0.76 (inactive)
same,z-score,[13],0.249 (inactive)
same,z-score,[14],1.25 (inactive)
same,composite z-score,[15],1.57
same,z-score,[16],1.35 (inactive)
same,composite z-score,[17],-0.126
same,composite z-score,[18],1.19
same,composite z-score,[19],1.1
same,composite z-score,[20],0.24
CC(=O)OC[C@H]1O[C@@H](ON=C(C)CCN2CCCc3nc(C)c(C)cc32)[C@H](OC(C)=O)[C@@H](OC(C)=O)[C@@H]1OC(C)=O,composite z-score,[1],-0.63
same,composite z-score,[2],0.165
same,composite z-score,[3],-0.127
same,composite z-score,[4],0.76
same,composite z-score,[5],1.41
same,composite z-score,[6],0.394
same,composite z-score,[7],1.07
same,z-score,[8],0.935 (inactive)
same,composite z-score,[9],0.139
same,composite z-score,[10],-0.0618
same,composite z-score,[11],1.55
same,z-score,[12],0.215 (inactive)
same,z-score,[13],0.0313 (inactive)
same,z-score,[14],0.427 (inactive)
same,composite z-score,[15],0.993
same,z-score,[16],-0.722 (inactive)
same,composite z-score,[17],-0.136
same,composite z-score,[18],0.952
same,composite z-score,[19],1.11
same,composite z-score,[20],0.0781
CO[C@H]1COC(=O)CCC[C@@H](C)[C@H](OC)COC(=O)[C@@H]2CCCN2C(=O)CC=C[C@@H]1C,composite z-score,[1],-0.442
same,composite z-score,[2],2.09
same,composite z-score,[3],-0.294
same,composite z-score,[4],-0.142
same,composite z-score,[5],-0.164
same,composite z-score,[6],-0.508
same,composite z-score,[7],0.505
same,z-score,[8],0.362 (inactive)
same,composite z-score,[9],-0.194
same,composite z-score,[10],0.113
same,composite z-score,[11],1.53
same,z-score,[12],-0.671 (inactive)
same,z-score,[13],0.044 (inactive)
same,z-score,[14],-0.986 (inactive)
same,composite z-score,[15],-1.77
same,z-score,[16],-0.476 (inactive)
same,composite z-score,[17],-0.183
same,composite z-score,[18],1.82
same,composite z-score,[19],0.473
same,composite z-score,[20],0.0869
C[n+]1ccc(-c2ccc(CO)cc2)cc1,composite z-score,[1],0.772
same,composite z-score,[2],-0.688
same,composite z-score,[3],-0.131
same,composite z-score,[4],-0.116
same,composite z-score,[5],1.08
same,composite z-score,[6],0.0728
same,composite z-score,[7],0.0658
same,z-score,[8],0.65 (inactive)
same,composite z-score,[9],-0.0846
same,composite z-score,[10],0.0053
same,composite z-score,[11],1.37
same,z-score,[12],-1.14 (inactive)
same,z-score,[13],-0.902 (inactive)
same,z-score,[14],3.9 (inactive)
same,composite z-score,[15],-0.202
same,z-score,[16],0.917 (inactive)
same,composite z-score,[17],0.149
same,composite z-score,[18],0.634
same,composite z-score,[19],1.06
same,composite z-score,[20],-0.188
CO[C@H]1COC(=O)CC=C[C@H](C)COC(=O)[C@@H](C)NC(=O)CC=C[C@@H]1C,composite z-score,[1],-0.512
same,composite z-score,[2],1.94
same,composite z-score,[3],-0.0996
same,composite z-score,[4],0.231
same,composite z-score,[5],-0.0457
same,composite z-score,[6],-0.79
same,composite z-score,[7],0.219
same,z-score,[8],0.464 (inactive)
same,composite z-score,[9],-0.214
same,composite z-score,[10],0.0794
same,composite z-score,[11],1.53
same,z-score,[12],-0.78 (inactive)
same,z-score,[13],-0.809 (inactive)
same,z-score,[14],-1.18 (inactive)
same,composite z-score,[15],-1.13
same,z-score,[16],0.0007 (inactive)
same,composite z-score,[17],-0.289
same,composite z-score,[18],1.88
same,composite z-score,[19],-0.222
same,composite z-score,[20],-0.0606
C#CCCCON=C1C[C@@H](O)[C@@H](O)[C@@H]2[C@@H]3C(=O)N(C(C)(C)C)C(=O)[C@@H]3CC[C@@H]12,composite z-score,[1],2.02
same,composite z-score,[2],0.0189
same,composite z-score,[3],-0.0468
same,composite z-score,[4],-0.0755
same,composite z-score,[5],-0.707
same,composite z-score,[6],-0.107
same,composite z-score,[7],-0.117
same,z-score,[8],-0.305 (inactive)
same,composite z-score,[9],0.987
same,composite z-score,[10],-0.0645
same,composite z-score,[11],-0.227
same,z-score,[12],0.266 (inactive)
same,z-score,[13],0.0546 (inactive)
same,z-score,[14],0.934 (inactive)
same,composite z-score,[15],0.148
same,z-score,[16],-0.131 (inactive)
same,composite z-score,[17],0.502
same,composite z-score,[18],-1.11
same,composite z-score,[19],-1.07
same,composite z-score,[20],-0.106
